Drawing on the supplement of paper PMC10127200, this text covers Euclidean distance for 11 compounds.

Each structure is given as a SMILES string. Counter-ions that a name gives are not always drawn.

This experiment relates to A549. Nature of the experiment: Euclidean distance of Cell Painting phenotypic profile (signed KS, 77 features) to DMSO centroid (dimensionless distance); higher = stronger phenotypic change vs DMSO (phenoactivity). Particulars: 48 h; 5 or 10 uM (library dependent). The essentials:
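Stained cells were imaged confocally at 20X with 9 fields per well, after 48 h of exposure to library compounds at 10 or 5 uM (set by library; 0.1% DMSO final). The cells were five cancer lines and a healthy fibroblast line. From the images, Harmony extracted 77 features, each expressed as a signed Kolmogorov-Smirnov statistic relative to same-plate vehicle wells. Phenoactivity is measured as Euclidean distance to the median vehicle profile, using plate-position-corrected, correlation-weighted profiles averaged across replicates at the top dose.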
As for `CN1c2ccccc2C(NCCCCCCC(=O)O)c2ccc(Cl)cc2S1(=O)=O` (stereo unspecified) [Tianeptine sodium], the Euclidean distance is 0.593.
In the case of `CC(C)=CCOc1c2occc2cc2ccc(=O)oc12` [Imperatorin], the Euclidean distance is 0.594.
Compound `Cc1cccc(C)c1NC1=NCCCS1` [Xylazine] showed an Euclidean distance of 0.386.
With `CC(C)NCC(O)c1ccccc1Cl` (stereo unspecified) [Clorprenaline HCl] the figure was 1.11; with `CCC1(c2cccc(O)c2)CCCCN(C)C1` (stereo unspecified) [Meptazinol HCl], 1.09.
`C[C@@H]1CC[C@@]2(OC1)O[C@H]1C[C@H]3[C@@H]4CC=C5C[C@@H](O[C@@H]6O[C@H](CO)[C@@H](O[C@@H]7O[C@@H](C)[C@H](O)[C@@H](O)[C@H]7O)[C@H](O)[C@H]6O[C@@H]6O[C@@H](C)[C@H](O)[C@@H](O)[C@H]6O)CC[C@]5(C)[C@H]4CC[C@]3(C)[C@H]1[C@@H]2C` [Dioscin] displayed an Euclidean distance of 2.54.
Consider `COc1ccc(OC)c(C(O)C(C)N)c1` (stereo unspecified) [Methoxamine HCl], for which the Euclidean distance was 0.76.
With `C#C[C@]1(OC(=O)CCCCCC)CC[C@H]2[C@@H]3CCC4=CC(=O)CC[C@@H]4[C@H]3CC[C@@]21C` [Norethisterone Enanthate] the figure was 2.5; with `O=C1CCC[C@@H]2[C@H]3CCCN4CCC[C@@H](CN12)[C@@H]34` [(+)-Matrine], 0.876; with `O=C(NCC1CCOCC1)c1cnc(Nc2ccc(Cl)cc2Cl)nc1C(F)(F)F`, 1.09.
`CN1C[C@H](C(=O)N[C@]2(C)O[C@@]3(O)[C@@H]4CCCN4C(=O)[C@H](Cc4ccccc4)N3C2=O)C[C@@H]2c3cccc4[nH]cc(c34)C[C@H]21` [Dihydroergotamine Mesylate] displayed an Euclidean distance of 1.93.
